Sampled rows, rich in hits. Any-hit rate of the full collection: about 17%.
DT40 TDP1 CPT = qHTS for Inhibitors of human tyrosyl-DNA phosphodiesterase 1 (TDP1): qHTS in cells in presence of CPT | chicken DT40 Tdp1-/-;hTDP1 cells + 20 nM CPT, ATP luminescence, 48 h | 420,000 tested, 12% active | Potency, µM (titrated, usually from 46.2 µM), inactives show at the highest dose activity change, negative = growth inhibition, usual class: inhibitors; further: on the % scale 0 is the no-effect control and ±100 the full control effect; nearly all actives have a fitted effect of over 55% in size
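Chicken DT40 Tdp1-/- cells stably complemented with human TDP1 were seeded at 400 cells/well in medium containing 20 nM camptothecin, exposed to pin-transferred compounds, and grown at 37 °C for at least 48 hr. Viability was read as ATP luminescence.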
DT40 TDP1 no CPT = qHTS for Inhibitors of human tyrosyl-DNA phosphodiesterase 1 (TDP1): qHTS in cells in absence of CPT; DT40 Tdp1-/- hTDP1 cells, no CPT, ATP luminescence, 48 h; Potency, µM (top dose mostly 46.2 µM), inactives show at the top dose activity change, negative = growth inhibition, most hits filed as inhibitors; 420,000 tested, 15% active; AID 686978, 2013; further: on the % scale 0 is the no-effect control and ±100 the full control effect; nearly all actives have a fitted effect of over 55% in size
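Growth kinetics read by CellTiter-Glo luminescence after ≥48 hr at 37 °C. Cells: DT40 Tdp1-/- stably carrying human TDP1, 400 per well, compound exposure in the absence of CPT (DMSO vehicle).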
TDP1 inh = qHTS Assay for Inhibitors of Tyrosyl-DNA Phosphodiesterase (TDP1); Tyrosyl-DNA phosphodiesterase 1 (Homo sapiens), Q9NUW8; recombinant TDP1, AlphaScreen DNA substrate cleavage; Potency, µM (top dose mostly 130 µM), for the others: top-dose activity change, negative = inhibition, hits mostly inhibitors; 350,000 tested, 0.28% active; AID 485290, 2010; further: on the % scale 0 is the no-effect control and ±100 the full control effect; nearly all actives have a fitted effect of over 40% in size
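AlphaScreen read-out: signal falls as enzyme removes the 3' tyrosine-FITC from a 5'-biotinylated DNA oligo (15 nM, 5 min, RT). Enzyme was E. coli-made recombinant Tdp1 at 1 nM, exposed to compound for 15 min beforehand; beads 10 ug/ml, 10 min.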
ClpP mod = qHTS Assay for Activators of ClpP | AID 651965, 2013 | purified B. subtilis ClpP, FRET peptide cleavage, 20 min | 340,000 tested, 1.9% active | ATP-dependent Clp protease proteolytic subunit (Bacillus subtilis (strain 168)), P80244 | Potency, µM (highest dose often 57.5 µM), inactives show at the top dose activity change, negative = active; active means well fitted falling curve with a large enough effect; inconclusive means small, poorly fitted or top-dose-only effect; inactive means no such curve, though single readings can be large or run the other way; further: the source files actives as falling curves though it sought activators and does not explain the sign; nearly all actives have a fitted effect of over 65% in size
Target sequence (P80244 whole entry, looked up): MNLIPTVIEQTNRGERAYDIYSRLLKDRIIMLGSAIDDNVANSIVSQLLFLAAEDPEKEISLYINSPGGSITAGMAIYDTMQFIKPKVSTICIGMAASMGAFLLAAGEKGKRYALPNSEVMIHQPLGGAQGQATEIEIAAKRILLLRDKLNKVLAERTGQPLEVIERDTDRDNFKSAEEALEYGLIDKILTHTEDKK
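FRET quenching reversal measured ClpP activation: 10 microg/mL B. subtilis ClpP at pH 8 with the FRET-FV decapeptide, read at 430 nm after 320 nm excitation. The 20-min minus 0-min signal was scaled between DMSO/no-enzyme wells and ADEP (5.8 microM final).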
Active calls of the source: *; ? = inconclusive; nt = no result given; [ ] = another dose, or the depositor's remark. Unless noted, the call rests on the fitted dose curve; in most records, active means well fitted curve in the direction sought with a large enough effect; inconclusive means small, poorly fitted or top-dose-only effect, or another doubt; inactive means no such curve, though single readings can be large; an effect the other way counts as inactive or inconclusive. Potency means the concentration at half of the fitted maximal effect.

SMILES | DT40 TDP1 CPT | DT40 TDP1 no CPT | TDP1 inh | ClpP mod
CN(Cc1ccccc1)c1nc2c(c(=O)n(C)c(=O)n2C)n1CCCc1ccccc1 | 23µM* | 16µM* | 2% | -1%
CCC1=C(OC(=O)c2ccccc2)C(C)(C)C(c2ccccc2)OC1=O (stereo unspecified) | ? | 23µM* | 0% | 1%
CC1=CC(C)(C)N(S(=O)(=O)c2ccc(F)cc2)c2ccc(C)cc21 | ? | 5.8µM* | -2% | 0%
N#CCc1c(C#N)c(N)nc(N2CCCC(O)C2)c1C#N (stereo unspecified) | -5% | 7% | 5% | -3%
O=C(Cc1ccsc1)Nc1ccc(S(=O)(=O)C(F)F)cc1 | ? | ? | 0% | nt
Cc1ccc(OCC(=O)N(Cc2ccco2)c2c(N)n(Cc3ccccc3)c(=O)[nH]c2=O)cc1C | -23% | 18% | 0% | 2%
NC(=S)N/N=C/c1ccc(C(F)(F)F)cc1 | 21µM* | 16µM* | -6% | 2%
CC(C)(C)NCC(O)COc1nsnc1N1CCOCC1 (stereo unspecified) | nt | nt | 9%[56.1 µM] | nt
Nc1c(Br)cc(/C=C2\C=Cc3ccccc32)cc1Br | ? | ? | nt | -1%
Cc1ccc(S(=O)(=O)N2CCC(C(=O)N3CCCCCCC3)CC2)cc1C | 16µM* | ? | nt | -4%
COc1ccc(CNC(=O)c2cccc(S(=O)(=O)N3CCN(c4ccc(F)cc4)CC3)c2)cc1 | ? | ? | -3% | -1%
Cc1cccc(NC(=O)c2nc[nH]c2C(=O)Nc2ccccc2[N+](=O)[O-])c1 | 6.5µM* | 2.9µM* | 4% | 1%
Cc1c(Cl)cccc1NC(=O)Nc1ccc2snnc2c1 | 15µM* | 18µM* | 5% | -2%
Cc1ccc(/C=C/C(=O)NC2CCCCCCC2)o1 | 2.6µM* | 3.7µM* | 8% | -5%
CCc1cccc(NC(=O)Cn2nc3c4cc(F)ccc4n(Cc4cccc(C)c4)cc-3c2=O)c1 | -4% | -6% | 3% | 0%
O=C(Cn1cccn1)N1CCOc2c(cc(-c3ncc(C(F)(F)F)cc3Cl)cc2OCC2CCCO2)C1 (stereo unspecified) | -15% | -17% | nt | nt
O=C(CN1CCCC1)Nc1c2c(nc3ccccc13)N(Cc1ccccc1)CC2 | 21µM* | -30% | -7% | 14µM*
O=C(NC1CCCC1)C1CCC(CNS(=O)(=O)c2ccccc2)CC1 (stereo unspecified) | 1% | 9% | -2% | 0%
COC(=O)c1ccc2c(c1)C(NC(C)=O)CCc1cc(OC)c(OC)c(OC)c1-2 (stereo unspecified) | 0.018µM* | 0.021µM* | nt | -2%
O=C(N/N=C/c1c[nH]c2ccccc12)c1cccc(Cl)c1 | -15% | -13% | nt | -1%
COc1ccccc1N1CCN(C(=O)c2coc(=O)c(Br)c2)CC1 | 3.3µM* | 7.3µM* | 2% | nt
COc1ccccc1C(=O)Nc1ccc(NC(=O)c2ccco2)cn1 | ? | 21µM* | nt | nt
CCn1c(C)nc2cc(S(=O)(=O)C(F)(F)F)ccc21 | ? | 16µM* | 2% | -2%
N#Cc1cccnc1N1CCC(C(N)=O)CC1 | -1% | -7% | 8% | 4%
C#CCn1c(C2CC(=O)N(c3ccc(OC)cc3)C2)nc2ccccc21 (stereo unspecified) | -4% | -16% | -2% | -1%
SMILES | DT40 TDP1 CPT | DT40 TDP1 no CPT | TDP1 inh | ClpP mod
COc1cc(-n2c(=O)c3ccccc3n(Cc3cccc(Cl)c3)c2=O)cc(OC)c1OC | ? | ? | -4% | 0%
Cc1c(C(=O)NC(C)c2ccccc2)sc2ncnc(N(C)C3CCCCC3)c12 (stereo unspecified) | 6.5µM* | ? | -2% | ?
CC(C)(C)OC(=O)NCCc1nnc(S(=O)(=O)Cc2ccc(Cl)cc2Cl)o1 | 1.6µM* | 2.6µM* | 2% | -4%
CCC(=O)O | -3% | -16% | 1% | nt
CCNC(=O)C1CCCN1S(=O)(=O)c1ccc2ccccc2c1 (stereo unspecified) | ? | -23% | 3% | 1%
COc1ccc(OC)c(C(c2nnnn2C2CCCC2)N2CCN(c3ccccc3)CC2)c1 (stereo unspecified) | ? | 21µM* | 10% | -19%
CCOC(=O)N1CCC(NC(=O)c2ccc3c(c2)N=C(C)c2c(C)ccc(C)c2S3)CC1 | 2.1µM* | 1.2µM* | 4% | -17%
O=c1c(CCc2ccccc2)nc2cnc(Oc3ccccc3)nc2n1C[C@H]1CCCO1 | ? | 18µM* | nt | nt
C[C@H](CO)N1C[C@H](C)[C@@H](CN(C)C(=O)Nc2ccc(C(F)(F)F)cc2)Oc2c(cccc2N(C)C)C1=O | ? | 23µM* | 0% | -3%
CCC(CO)Oc1cc(NC(=O)c2ccccc2[N+](=O)[O-])c2ncn(C(C)C)c2c1 (stereo unspecified) | 16µM* | ? | 1% | 1%
O=c1[nH]c(CN2CCCC2)nc2sc3c(c12)CCC3 | -28% | -1% | 0% | nt
O=C(c1ccccc1)c1ccc2nc(-c3ccc(NC(=O)c4ccccc4F)cc3)[nH]c2c1 | 3.7µM* | 3.3µM* | 3% | ?
Cc1ccc(NS(=O)(=O)c2cc3c(cc2-c2ccco2)NC(=O)CO3)cc1C | nt | nt | 0% | nt
O=C(N/N=C/c1ccc2c(c1)OCO2)c1cc2ccccc2o1 | 5% | 22% | 50µM* | -2%
COc1cc(/C=N/NC(=O)c2ccccc2O)ccc1OCC(=O)Nc1ccccc1 | ? | ? | nt | 4%
c1ccc(Nc2ccnc(Nc3ccccc3)n2)cc1 | ? | 21µM* | 3% | nt
Cc1ccc(NC(=O)NCCc2c(C)nn(C)c2C)cc1Cl | ? | 23µM* | -1% | -2%
COC(=O)c1n[nH]n(-c2ccccc2)c1=O | 2% | -18% | 2% | -1%
NC(=S)NN=C1CCCCCCCCCC1 | 3.7µM* | 10µM* | nt | -1%
COc1ccc(C(c2nnnn2C2CCCCC2)N2CCN(c3ccc(OC)cc3)CC2)cc1 (stereo unspecified) | 23µM* | 16µM* | 12% | -5%
CC(C)(C)OC(=O)Cc1nnc(CNC(=O)c2ccccc2)s1 | nt | nt | 0% | nt
Cn1cc(/C=C2\SC(=O)N(c3ccc(O)cc3)C2=O)c2ccccc21 | ? | 16µM* | nt | -3%
O=c1c2ccccc2sn1-c1cc(S(=O)(=O)N2CCOCC2)ccc1N1CCOCC1 | 4.5µM* | 4.5µM* | -1% | 1%
CCN(CC)S(=O)(=O)c1cccc(NC(=O)c2ccccc2Br)c1 | -24% | ? | 8% | nt
N#Cc1nc(Nc2cccc(F)c2)nc(NC2CCCC2)n1 | nt | nt | -4% | nt

Screens (PubChem BioAssay)
